# Measurements from PubChem BioAssay AID488890 (Southern Research Specialized Biocontainment Screening …, 2010).
# Among all 320,000 compounds or so, about 1,300 (0.41%) were called active. Not shown: some 3% with an inconclusive outcome. No rule for the calls is given here. These entries were drawn from the full list. Entries with a potency or affinity are not part of this list.
# Assay: growth inhibition of non-replicating M. tuberculosis (AID 488890);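 also: plate controls were DMSO cells for no effect and high antibiotic wells for full effect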
# Conditions: Mycobacterium tuberculosis non-replicating, at 25 µM, stronger effect = higher value
row,SMILES,inhibition
1,CCN1CCN(C(=O)/C(=C/c2ccco2)NC(=O)c2ccccc2)CC1,-2.48%
2,O=C(CCC(=O)N1CCOc2ccccc21)N1CCCCC1,-34.4%
3,CN(C)CCCN(C(=O)c1ccc(N2C(=O)CCC2=O)cc1)c1nc2c(F)cccc2s1,-7.06%
4,CCN1CCCC1CNC(=O)C(=O)NC(C)c1ccccc1 (centres undefined),5.13%
5,COCc1cc(=O)[nH]c(SCC(=O)c2ccccc2)n1,-7.52%
6,O=C(O)c1cccc(-n2sc3ccccc3c2=O)c1,-0.63%
7,O=c1c2ccccc2sn1-c1ccc(F)cc1,-1.44%
8,CC1(C)CC(=O)C2=C(C1)OC1=C(C(=O)CC(C)(C)C1)C2c1ccccc1,-3.44%
9,Cc1ccc(NC(=O)CN(C)C2CCCCC2)cc1Cl,72.6%
10,Cc1ccc(NC(=O)CN2CCCCCC2)cc1Br,5.31%
11,COc1ccc(NC(=O)CN(C)C2CCCCC2)cc1Cl,33.9%
12,CN(CC(=O)Nc1ccc(S(N)(=O)=O)cc1)C1CCCCC1,-0.54%
13,CCC(=O)Nc1ccc2oc(-c3cccc(C)c3)nc2c1,-26.3%
14,COCC(=O)Nc1ccccc1C(=O)Nc1ccc(OC)cc1,-1.58%
15,COc1ccc(CCN(C)C2CCCN(S(C)(=O)=O)C2)cc1OC (centres undefined),-23.7%
16,O=C(CN1CCN(c2ccccc2F)CC1)c1c[nH]c2ccccc12,4%
17,COc1ccc(-n2nc(C(=O)NCC(=O)N3CCN(c4ccc(F)cc4)CC3)c3ccccc3c2=O)c(OC)c1,3.71%
18,N#Cc1ccc(C(=O)CN2CCN(c3ccccc3)CC2)cc1,3.58%
19,COc1ccc(N2CCN(C(=O)C3CCN(C(=O)c4ccc([N+](=O)[O-])cc4)CC3)CC2)cc1,21.3%
20,CS(=O)(=O)N(CC(=O)N1CCN(c2ccc(F)cc2)CC1)c1cccc(Cl)c1,-4.05%
21,O=C(NCc1cccnc1)c1ccc(S(=O)(=O)N2CCCCCC2)cc1,5.4%
22,Cc1ccc(NC(=O)COc2ccccc2C(=O)Nc2ccccc2)cc1Cl,-4.97%
23,CCOCC(=O)Nc1ccc(Br)c(C)c1,78.4%
24,CC(C)c1ccc(NC(=O)COc2ccccc2)cc1,75.1%
25,COCC(=O)Nc1ccc(C)c(Cl)c1,57.3%
26,O=C(COc1ccc(-n2ccnc2)cc1)Nc1cccc(F)c1,62.5%
27,Cc1ccc(NC(=O)CCC(=O)NNC(=O)COc2ccccc2)cc1C,-33.1%

row,SMILES,inhibition
1,Cc1ccc(NC(=O)COc2ccccc2C=O)cc1Cl,11.5%
2,COc1cc(NC(=O)COc2ccc(-n3ccnc3)cc2)cc(OC)c1,57.6%
3,CC(C)n1ncc(C(N)=O)c1N,-11%
4,O=C(CO/N=C/c1c(Cl)cccc1Cl)NNC(=O)c1ccc(Cl)cc1,-1.83%
5,CCn1ccnc1CN(C)C(=O)CCc1nnc(CCC2CCCCC2)o1,6.59%
6,Cc1cccc(-n2c(-c3ccncc3)n[nH]c2=S)c1C,13.2%
7,Nc1nc(SCCC(F)=C(F)F)n[nH]1,2.3%
8,O=C(CC(Nc1ccccc1)C(=O)O)c1ccccc1 (centres undefined),28.9%
9,Cc1cccc(OCC(=O)Nc2ccc3nc(C)sc3c2)c1,75.1%
10,Cc1nc2ccc(NC(=O)Cc3cccc(F)c3)cc2s1,3.01%
11,O=C(CC(Nc1ccc(Cl)cc1)C(=O)O)c1ccccc1 (centres undefined),58.9%
12,CC(=O)c1ccccc1OCc1ccc(S(=O)(=O)Cc2ccccc2)cc1,46%
13,O=C(NCc1ccccc1F)C1CCCN1C(=O)Nc1ccc(F)cc1 (centres undefined),5.39%
14,CC1CN(C(=O)COc2ccc3ccccc3c2Br)CC(C)O1 (centres undefined),3.67%
15,O=C(NCc1cccnc1)C(=O)N/N=C/c1ccccc1[N+](=O)[O-],0.97%
16,CC(=O)[C@@]1(O)CCC2C3CC=C4C[C@@H](O)CC[C@]4(C)C3CC[C@@]21C (some centres undefined),-5.65%
17,Cc1nnc(SCc2nnc(-c3cccs3)o2)n1C,-12.8%
18,Clc1ccc(Cc2nnc(-c3ccccc3Br)o2)cc1,69.1%
19,COc1cccc(C(=O)CSc2nnc(-c3cccs3)o2)c1,65%
20,Clc1ccc(Cc2noc(-c3cccs3)n2)cc1,78.5%
21,CCSc1nnc(-c2cccs2)o1,58.5%
22,Cc1nnc(SCc2nnc(-c3cccs3)o2)s1,72.4%
23,c1csc(-c2nnc(COc3ncnc4sccc34)o2)c1,10.4%
24,Fc1ccc(CSc2nnc(-c3ccncc3)o2)cc1,73.6%
25,CCOC(=O)c1cnc(SCc2ccc(C(C)(C)C)cc2)nc1N,14.9%
26,CCOC(=O)C(NC(=O)Nc1ncccn1)(Oc1ccccc1)C(F)(F)F (centres undefined),-3.5%
27,COc1ccc(N2CCOCC2)c(NC(=O)c2ccc(Br)o2)c1,10%

row,SMILES,inhibition
1,Cc1cc(C)n2[nH]c(=O)c(N=Nc3ccccc3)c2n1,-9.77%
2,Cc1cc(C(F)(F)F)n2[nH]c(=O)c(N=Nc3ccccc3)c2n1,-0.96%
3,COc1cccc(N=Nc2c(=O)[nH]n3c(C)cc(C)nc23)c1,65.1%
4,Cc1cc(C)n2[nH]c(=O)c(N=Nc3ccc(S(N)(=O)=O)cc3)c2n1,-1.74%
5,Cc1ccc(NC(=O)OCCNC(=O)OC(C)C)cc1,13.6%
6,C/C(=C/C(=O)O)C(=O)Nc1cccc(C(F)(F)F)c1,37.8%
7,CC(=O)Nc1ccc(/C=C/c2ccc3c([N+](=O)[O-])cccc3n2)cc1,10.1%
8,COc1cc(/C=C/c2ccc3cccc([N+](=O)[O-])c3n2)ccc1OCC(=O)O,31.6%
9,CN1/C(=C\C(=O)COC(=O)c2ccco2)C(C)(C)c2ccccc21,64.9%
10,CN1/C(=C\C(=O)COC(=O)c2ccc(O)cc2)C(C)(C)c2ccccc21,57.9%
11,CN1/C(=C\C(=O)COc2ccc3c(c2)OCO3)C(C)(C)c2ccccc21,43%
12,CN1/C(=C\C(=O)COC(=O)CN2C(=O)C3CC=CCC3C2=O)C(C)(C)c2ccccc21 (centres undefined),19.7%
13,COC(=O)c1ccccc1NC(=O)COc1ccc2c(c1)OCO2,70.5%
14,O=C(N/N=C/c1c[nH]c2ccccc12)C1CC(=O)N(c2ccccc2)C1 (centres undefined),12.1%
15,Cc1cc(C(=O)COc2ccc(F)cc2Br)c(C)n1C,11.3%
16,Cc1cc(C(=O)COC(=O)c2cccnc2Cl)c(C)n1C,7.66%
17,CCN(CC)c1ccc2c(C)c(Cl)c(=O)oc2c1,2.25%
18,CCN(CC)c1ccc2c(Cl)cc(=O)oc2c1,11.8%
19,Cc1cc(C)cc(OCC(=O)Nc2cccc(S(=O)(=O)NC3=NCCC3)c2)c1,5.82%
20,O=C(N/N=C/c1cc(Br)ccc1O)c1ccncc1,63.8%
21,COC(=O)N/N=C/c1cc(Br)ccc1O,27.7%
22,Oc1ccc(Br)cc1/C=N/NC(=S)NCCc1ccccc1,45.2%
23,O=C(CNC(=O)c1ccccc1Br)N/N=C/c1cc(Br)ccc1O,17.8%
24,O=C(N/N=C/c1cc(Br)ccc1O)Nc1ccccc1,14.3%
25,O=C(CNC(=O)c1ccccc1)N/N=C/c1cc(Br)ccc1O,38.3%
